This is one part of a sample in which hits are shown more often than they occur.
Ba CapD inh = Bacillus anthracis CapD inhibitors, primary screen, biochemical, fluorescence intensity | purified CapD enzyme, fluorescence intensity read-out; hits give low values | AID 492967, 2010 | z-score (test concentration not listed) | 0.23% of 140,000 active | CapD gamma-glutamyltranspeptidase (Bacillus anthracis Ames Ancestor); in the data active = z-score mostly below about -2.9, no sharp cut-off; inactive = mostly above about -1.9
* marks the source's active call; other numbers are inactive results.

SMILES	Ba CapD inh
O=C1c2sc3nnc(-c4ccccc4)c(=O)n3c2C(=O)N1c1ccc(Br)cc1	0.3
Clc1ccccc1-c1[nH]ncc1-c1ccncn1	-0.92
CCOC(=O)CSc1nc2cc(S(C)(=O)=O)ccc2n1Cc1ccccc1	-0.51
COC(=O)c1c2c(c3ccccc3c1O)OC(c1ccc(OC)cc1)(c1ccc(OC)cc1)C=C2	0.51
O=C(O)CCCC(=O)Nc1cccc2ccccc12	0.33
Fc1cccc(Cl)c1CSCc1c(F)cccc1Cl	0.22
O=C(NCCc1ccco1)c1ccc(Cn2c(SCc3ccccc3)nc3cccnc32)cc1	96
CCOC(=O)c1cc2cnccc2nc1-c1cc(Cl)cc(Cl)c1	-0.66
CSc1sc2ccccc2[n+]1C	0.51
CC(=O)Oc1ccc(C2Nc3ccc(C(=O)O)cc3C3C=CCC32)c(OC(C)=O)c1 (stereo not drawn)	-4.4*
COc1cccc(/C=C/C(=O)O)c1	16
Cc1nc2ccc(NC(=O)c3cccc(Br)c3)cc2s1	-0.085
COCCN1C(=O)c2ccccc2C(C(=O)Nc2ccc3c(c2)OCCO3)C1c1c[nH]c2ccccc12 (stereo not drawn)	-0.12
CC1c2cc(O)c(O)cc2CCN1C(=O)c1ccccc1CC(=O)O (stereo not drawn)	1
O=C(CCn1c(=O)c2ccccc2n(CC(=O)Nc2ccccc2)c1=O)NCCc1ccccc1	-5.6*
O=C1Nc2ccc(Br)cc2/C1=N/N1C(=O)C(O)=CC1(O)c1ccccc1 (stereo not drawn)	-4.1*
COC(=O)C(=C/C=C/N1CCCCC1)C(=O)OC	-4.8*
O=C(c1cccs1)N1CCN(c2ncnc3sccc23)CC1	0.17
C=CCN1C(=O)/C(=C/c2ccco2)C(=O)NC1=S	-4.7*
CCOC(=O)C1=NN(C(=O)c2cccc(OC)c2)C(O)(C(C)(C)C)C1 (stereo not drawn)	0.26
Cc1ccc(Sc2ccc(C(=O)O)cc2NC=O)cc1	0.1
O=C(O)c1ccc2c(c1)C1C=CCC1C(c1cccc3ccccc13)N2 (stereo not drawn)	-0.62
CCCCCCCCc1ccc(-c2ccc(C(=O)OC3CC(C)CCC3C(C)C)cc2)cc1 (stereo not drawn)	-0.16
CCOC(=O)C(Nc1cccc(F)c1)c1ccccc1 (stereo not drawn)	-0.47
COc1ccc(/C=C/C(=O)C2(O)CCCCC2)cc1	-0.88
SMILES	Ba CapD inh
Cc1nc([N+](=O)[O-])cn1CC/C(N)=N/O	-1.3
O=C(Nc1ccccc1)Nc1nc(-c2ccco2)cn1/N=C/c1ccccc1	-0.34
CSc1sc(C(=O)/C=C/N(C)C)c(-c2cccs2)c1C#N	-1.3
CSC(=CC(=O)c1ccccc1F)SC	-4.1*
COc1ccc(-c2oc(/N=C/N3CCCCC3)c(C#N)c2-c2ccc(OC)cc2)cc1	-0.98
CCOC(=O)c1c(-c2ccccc2)oc2ccc(OC(=O)c3cc4ccccc4o3)cc12	0.15
O=S(=O)(NC1CCCc2ccccc21)c1cccs1 (stereo not drawn)	-1.7*
O=C1CSC(=S)N1/N=C/c1cc(Br)cc(Br)c1O	12
Cn1c2ccccc2c2nnc(SCCC(=O)N3CCCC3)nc21	-0.23
O=C(CSCc1ccc(Cl)c(Cl)c1)Nc1ccc(F)cc1F	-0.24
N#CC1=C(N=Cc2ccccc2)c2ccccc2CC12CCCCC2	-0.21
O=c1c(=NO)c(=O)c2ccccc12	-5.4*
O=C(COc1ccc2oc(-c3ccco3)cc(=O)c2c1)NC1CCCCC1	21
CCN(CC)c1ccc(CNc2ccc3c(c2)ncn3C)cc1	57
CC(=O)N1CCc2cccc(N)c21	2.6
N#Cc1ccc(-c2ccc(Cl)cc2)n(Cc2ccc(Cl)cc2Cl)c1=O	1.1
CCOc1cc(/C=C2/SC(=S)N(CC(=O)O)C2=O)ccc1OCc1ccccc1	-0.77
CCN1C(=O)/C(=C/c2cccc(OC)c2)SC1=S	0.085
CCCCN(CC)Cc1ccc(CNC(=S)Nc2cccc(F)c2)o1	0.48
O=C(O)CN1C(=O)/C(=C\c2cc(Cl)cc(Br)c2O)SC1=S	-2.3
COC(=O)NC(=O)c1ccc(Cl)cc1	0.1
COc1c(/C=C2/SC(=Nc3ccccc3)NC2=O)cccc1[N+](=O)[O-]	-0.44
COc1ccc(NC(=O)c2ccc(-n3cccn3)c([N+](=O)[O-])c2)cc1Cl	-0.84
O=C(CCS(=O)(=O)c1cccs1)NC1CCCc2ccccc21 (stereo not drawn)	0.3
S=c1[nH]nc(-c2ccccc2)n1/N=C/C=C/c1ccco1	-2.4
SMILES	Ba CapD inh
O=C(c1c(F)cccc1F)N1CCN(C(=O)c2c(F)cccc2F)CC1	-0.43
Cc1nnc2sc3c(n2c1=O)C(=O)N(c1ccc(I)cc1)C3=O	0.09
O=C1CCCC2=C1C(c1ccncc1)Nc1ccccc1N2 (stereo not drawn)	-1.7
COc1nc(-c2ccccc2)cc(C(F)(F)F)n1	0.12
CCOC(=O)c1sc2ncnc(N3CCc4ccccc4C3)c2c1C	0.51
CC(C)CC(NS(=O)(=O)c1ccc2c(c1)CN(C(=O)C(F)(F)F)CC2)C(=O)NNC(=O)OCc1ccccc1 (stereo not drawn)	0.32
O=c1oc(-c2cccs2)ns1	-8.9*
COc1cccc2cc(C(=O)NC3=C(C#N)CCC3)c(=O)oc12	-0.26
O=C(Nc1ccc2c(c1)OCCO2)c1csc2c1CCCC2	-0.45
Cc1c(-c2csc(CS(=O)(=O)C(C)(C)C)n2)sc2ccccc12	-0.9
CN(C)/C=C/C(=O)c1cccs1	-4.9*
Cc1nc(NC2CCN(Cc3ccccc3)CC2)c2c(C)c(C)sc2n1	0.74
Fc1ccc(-c2[nH]ncc2CN2CCN(Cc3ccccc3)CC2)cc1	-0.29
CC(=NCCN1CCN(C(=O)c2ccccc2)CC1)c1c(C)[nH]n(-c2nc3ccccc3s2)c1=O	-0.15
CN(C)/C=C/C=C1C(=O)CCCC1=O	-0.57
COc1cc(OC)nc(CSCCNC(=O)Nc2ccc(F)cc2F)n1	-0.59
CC(=NCCc1ccc(F)cc1)C1=C(O)c2ccccc2C1=O	-4.8*
O=C(NN1S(=O)(=O)c2ccccc2S1(=O)=O)c1ccco1	-5.7*
Cc1cc2c(n1-c1ccc(C(=O)N3CCN(c4ccccc4)CC3)cc1)CCCCC2	-0.89
COc1ccc(C2=N/C(=C/c3c(OC)ccc4ccccc34)C(=O)O2)cc1Br	0.84
Cc1csc(NC(=O)CSCC(=O)O)c1-c1nc2ccccc2s1	-2.4*
CC[n+]1c(/C=C2/C=C(C)CC(C)C2)sc2ccccc21 (stereo not drawn)	-0.23
COC(=O)/C(C#N)=C/c1ccc(C)o1	-1.4
Clc1ccc2[nH]c3ccc(Cl)cc3c2c1	1.9
CN(C)c1ccc(C2NCC(CSc3nc(-c4cccs4)cc(C(F)(F)F)c3C#N)O2)cc1 (stereo not drawn)	47
SMILES	Ba CapD inh
CCCN1CCN(C(=O)c2sc3nc4n(c(=O)c3c2C)CCCC4)CC1	0.71
O=c1oc(-c2cc3ccccc3s2)ns1	1.2
CC1=NN(c2ccccc2)C(=O)/C1=C/c1coc2ccccc2c1=O	-0.45
N=C(N)Sc1cn(Cc2ccccc2)c2ccccc12	-4.8*
COc1ccc(N=Cc2c(O)[nH]c(=S)[nH]c2=O)cc1	0.11
CC[n+]1c(/C=C/N(C)c2ccccc2)sc2ccc(OC)cc21	32
CCOc1ccccc1N1CC(C(=O)O)CC1=O (stereo not drawn)	-0.81

Screening results deposited in PubChem BioAssay by ICCB-Longwood Screening Facility, Harvard Medical School.
